Reference: PubChem BioAssay
Active and inactive are the calls of the source. Unless noted, how the calls were made is not given here.

Experiments:
[1] = liver-stage malaria parasite load reduction – cell-based, known kinase inhibitor set, luminescence, hepatoma host viability (AID 624392); settings: Plasmodium liver stage in hepatoma cells, luciferase luminescence, concentration not given here; liver cell % of control: measured here: host liver cell viability; parasite % of control: stronger effect = lower value;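 further: infected cells incubated roughly two days before readout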
[2] = altered dexamethasone sensitivity, NF-kB reporter, cell-based, luciferase, IL-1B stimulus (AID 624486); settings: IL-1B + dexamethasone, luminescence; percent of negative control (+Dex): actives lie on both sides, concentration not given here; z-score: measured here: IL-1B alone, no Dex;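 on percent of negative control (+Dex): 100% = mean signal of vehicle control wells on the plate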
[3] = C. elegans survival during P. aeruginosa infection – whole organism (AID 651566);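 further: tested at 14 µM; sign flipped so higher z means a lower ratio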; settings: C. elegans killed by P. aeruginosa, survival ratio
[4] = pro-inflammatory signaling induction in mouse macrophages – cell-based, murine, luminescence (AID 652131); settings: murine macrophage pro-inflammatory reporter, stronger effect = higher value
[5] = target: Cellular tumor antigen p53 (Homo sapiens) (UniProt P04637); assay: GFP-p53 level modulators in HPV16+ cells – imaging, known kinase inhibitor set, EGFP/DsRed ratio (AID 1053116); settings: GFP-p53 stability, stronger effect = higher value; EGFP object count: measured here: GFP-p53 positive objects count;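 further: cells exposed to compounds for 24 h at 37 °C before reading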
[6] = inducers of IRF3 signaling, differentiated THP-1 – cell-based, PMA-stimulated THP-1, luminescence (AID 1053176); settings: PMA-differentiated THP-1, IRF3 reporter luminescence; stronger effect = higher value
[7] = MELAS cybrid and Rieske KO viability enhancers – cell-based, MELAS cybrids, Rieske KO mouse fibroblasts, CellTiter-Glo, primary screen (AID 1508586;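 active means mean z-score across replicates of 1.96 or higher in either the MELAS or the Rieske mutant cell line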;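 further: z relative to plate mean and SD of compound and empty wells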); settings: low glucose
[8] = MELAS cybrid survival, CellTiter-Glo 48 h, stronger effect = higher value
[9] = Rieske KO mouse fibroblast survival, CellTiter-Glo 72 h

Sequence of Cellular tumor antigen p53 (Homo sapiens) (P04637 whole entry, looked up): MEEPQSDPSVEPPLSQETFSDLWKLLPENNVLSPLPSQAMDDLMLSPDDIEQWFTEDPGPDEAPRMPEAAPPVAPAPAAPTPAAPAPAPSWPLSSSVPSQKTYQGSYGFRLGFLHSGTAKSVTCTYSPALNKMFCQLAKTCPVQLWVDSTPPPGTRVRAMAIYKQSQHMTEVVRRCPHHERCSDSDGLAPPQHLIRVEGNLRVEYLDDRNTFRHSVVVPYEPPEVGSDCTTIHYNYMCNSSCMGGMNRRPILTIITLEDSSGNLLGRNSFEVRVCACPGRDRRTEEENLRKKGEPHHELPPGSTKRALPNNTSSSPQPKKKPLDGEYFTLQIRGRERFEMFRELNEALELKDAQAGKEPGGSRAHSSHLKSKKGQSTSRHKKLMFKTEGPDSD

Structure (SMILES) | liver cell % of control [1] | parasite % of control [1] | percent of negative control (+Dex) [2] | z-score [2] | z-score [3] | z-score [4] | EGFP object count [5] | EGFP/DsRed ratio [5] | fraction signal [6] | z-score [7, 8] | z-score [7, 9]
c1ccc(Cc2nc3ccc(Nc4ncnc5ccccc45)cc3[nH]2)cc1 | 166% | 15.2% (inactive) | 83% (inactive) | -0.365 | 1.34 (inactive) | 4.91 (inactive) | 5 | 0.119 (inactive) | -0.007 (inactive) | 0.254 (inactive) | -0.299
CNC(=O)c1cncc(/C=C/c2c(C)cccc2C)c1 | 106% | 86.6% (inactive) | 91.5% (inactive) | 0.11 | 0.025 (inactive) | -0.466 (inactive) | 4 | 0.149 (inactive) | 0.0135 (inactive) | 1.23 (inactive) | 0.0124
COc1cc(/C=N/Nc2ncnc3c2cnn3-c2ccccc2)ccc1O | 108% | 61% (inactive) | 92% (inactive) | 0.145 | 0.145 (inactive) | -0.075 (inactive) | 4.5 | 0.778 (inactive) | -0.007 (inactive) | 1.22 (inactive) | 0.165
CCn1c(-c2nonc2N)nc2c(C#CC(C)(C)O)nc(O[C@@H](CN)c3ccccc3)cc21 | 49.4% | 14.1% (inactive) | 132% (inactive) | 3.44 | 0.92 (inactive) | 1 (inactive) | 10.5 | 0.166 (inactive) | 0.0005 (inactive) | 1.1 | 4
c1ccc(Oc2ccc(Nc3ncc(-c4ccccc4)o3)cc2)cc1 | 103% | 102% (inactive) | 110% (inactive) | 1.91 | 0.1 (inactive) | 3.61 (inactive) | 4.5 | 0.122 (inactive) | 0.0065 (inactive) | -0.198 (inactive) | -0.417
Cc1cc(O)cc(C)c1/C=C/c1cncc(C(=O)OC(C)(C)C)c1 | 60.8% | 116% (inactive) | 100% (inactive) | 0.33 | 0.75 (inactive) | -0.067 (inactive) | 34.5 | 0.559 (inactive) | 0.0035 (inactive) | 0.119 (inactive) | -0.153
CN1CCN(CCCNc2nc3ccc(Oc4ccc(NC(=O)Nc5cc(C(F)(F)F)ccc5F)cc4)cc3[nH]2)CC1 | 95.2% | 94.4% (inactive) | 97.5% (inactive) | 0.025 | -0.94 (inactive) | 1.21 (inactive) | 3.5 | 0.103 (inactive) | -0.0045 (inactive) | -0.0444 (inactive) | -0.286
CC(=O)NCc1cccc(C#Cc2cncnc2Nc2ccc(OCc3cccc(F)c3)c(Cl)c2)c1 | 86.2% | 90.8% (inactive) | 77% (inactive) | -1.32 | 0.19 (inactive) | -0.99 (inactive) | 5.5 | 0.157 (inactive) | 0.004 (inactive) | 0.0992 (inactive) | -0.0459
C[C@@H](Oc1cc(-n2cnc3ccc(OCC4CCN(C)CC4)cc32)sc1C(N)=O)c1ccccc1Cl | 73.4% | 117% (inactive) | 104% (inactive) | -0.185 | -0.885 (inactive) | -2.53 (inactive) | 7 | 0.174 (inactive) | -0.009 (inactive) | -0.19 (inactive) | 0.83
O=C1NC(=O)C(N2CCc3ccccc32)=C1c1ccc(Cl)cc1 | 86.6% | 138% (inactive) | 74% (inactive) | -1.47 | -1.35 (inactive) | -0.315 (inactive) | 4 | 0.106 (inactive) | -0.0285 (inactive) | -0.729 (inactive) | 0.357
CNC(=O)c1cncc(/C=C/c2c(Cl)cccc2Cl)c1 | 138% | 48.1% (inactive) | 92% (inactive) | 0.3 | 0.1 (inactive) | 0.203 (inactive) | 5.5 | 0.562 (inactive) | -0.0025 (inactive) | 0.726 (inactive) | 0.293
O=S(=O)(CCOCc1ccc(-c2ccc3ncnc(Nc4ccc(OCc5cccc(F)c5)c(Cl)c4)c3c2)o1)c1ccccc1 | 105% | 111% (inactive) | 78% (inactive) | -1.27 | -1.41 (inactive) | -0.482 (inactive) | 2 | 0.0356 (inactive) | -0.003 (inactive) | -0.647 (inactive) | -0.248
COc1ccc(-c2nn3ncccc3c2-c2ccnc(Nc3ccc(F)c(F)c3)n2)cc1 | 177% | 16.9% (inactive) | 75.5% (inactive) | -0.785 | 1.61 (inactive) | -0.312 (inactive) | 4.5 | 0.039 (inactive) | 0.0025 (inactive) | 1.01 (inactive) | -0.0344
CCNC(=O)O[C@H]1CN[C@H](C#Cc2cc3ncnc(Nc4ccc(OCc5cccc(F)c5)c(Cl)c4)c3s2)C1 | 105% | 113% (inactive) | 82.5% (inactive) | -0.355 | 1.02 (inactive) | -0.875 (inactive) | 5.5 | 0.233 (inactive) | -0.003 (inactive) | 0.000408 (inactive) | -0.264
c1cnn2ncc(-c3ccnc(Nc4ccc5c(c4)OCCO5)n3)c2c1 | 141% | 14% (inactive) | 5% (active) | -9.09 | 0.965 (inactive) | -1.27 (inactive) | 2.5 | 0.105 (inactive) | -0.0005 (inactive) | 0.529 (inactive) | 0.76
CC(C)c1ccc(Nc2nccc(-c3cnn4ncccc34)n2)cc1 | 146% | 13.9% (active) | 12.5% (active) | -8.57 | 0.07 (inactive) | -1.83 (inactive) | 3.5 | 0.181 (inactive) | -0.005 (inactive) | 0.723 (inactive) | -0.0455
Cc1c2ccc(N(C)c3ccnc(Nc4cccc(S(N)(=O)=O)c4)n3)cc2nn1C | 94.3% | 100% (inactive) | 94% (inactive) | 0.455 | 1 (inactive) | -0.277 (inactive) | 3.5 | 0.0613 (inactive) | 0.0015 (inactive) | -1.32 (inactive) | -0.151
CCS(=O)(=O)c1ccc(OC)c(Nc2ncc(-c3cccc(OC)c3)o2)c1 | 161% | 16.6% (inactive) | 78.5% (inactive) | -0.275 | 0.285 (inactive) | -0.544 (inactive) | 4.5 | 0.129 (inactive) | 0.002 (inactive) | 1.48 (inactive) | -0.42
CNC(=O)c1cncc(/C=C/c2ccccc2C)c1 | 170% | 27.9% (inactive) | 108% (inactive) | -0.24 | 0.255 (inactive) | 0.604 (inactive) | 4 | 0.0734 (inactive) | 0.0395 (inactive) | 0.836 (inactive) | -0.131
CC1=C(C(=O)Nc2ccc3[nH]ncc3c2)C(c2ccc(Cl)c(Cl)c2)CC(=O)N1 (centres undefined) | 100% | 160% (inactive) | 83.5% (inactive) | -1.08 | -0.52 (inactive) | -0.714 (inactive) | 2 | 0.0149 (inactive) | -0.0025 (inactive) | -0.00134 (inactive) | -0.0171
O=C1Nc2ccc(I)cc2/C1=C\c1cc(Br)c(O)c(Br)c1 | 86.2% | 77.5% (inactive) | 92% (inactive) | -0.355 | 1.3 (inactive) | 0.587 (inactive) | 1 | 0.0402 (inactive) | -0.0105 (inactive) | 0.405 (inactive) | -0.253
NS(=O)(=O)c1cccc(N=Cc2c(O)[nH]c3ccccc23)c1 | 80.7% | 106% (inactive) | 89.5% (inactive) | 0.485 | -1.3 (inactive) | 1.25 (inactive) | 7 | 0.162 (inactive) | -0.0005 (inactive) | 1.07 (inactive) | -0.155
CS(=O)(=O)Nc1ccc(-c2cc(-c3ccccc3)cc(C(N)=O)c2N)cc1 | 89.1% | 126% (inactive) | 88% (inactive) | -0.23 | 1.28 (inactive) | -1.08 (inactive) | 2 | 0.102 (inactive) | -0.0055 (inactive) | 0.927 (inactive) | 0.162
CCn1c(-c2nonc2N)nc2cncc(C(=O)NCCNC)c21 | 80.5% | 190% (inactive) | 89% (inactive) | -0.865 | 0.43 (inactive) | -0.531 (inactive) | 7 | 0.122 (inactive) | -0.011 (inactive) | 3 (active) | 0.0886
COc1cc2c(cc1Nc1nc(Nc3cccc(F)c3C(N)=O)c3cc[nH]c3n1)N(C(=O)CN1CCN(C(C)C)CC1)CC2 | 73.3% | 300% (inactive) | 95.5% (inactive) | -0.34 | 0.095 (inactive) | -0.476 (inactive) | 4.5 | 0.201 (inactive) | 0.004 (inactive) | -0.91 (inactive) | -0.402
COc1ccc2c(-c3ccnc(Nc4cccc(OC(F)(F)F)c4)n3)cnn2n1 | 77.9% | 166% (inactive) | 91% (inactive) | -0.08 | -0.6 (inactive) | -0.916 (inactive) | 5.5 | 0.0552 (inactive) | -0.005 (inactive) | 0.611 (inactive) | -0.245
O=C(Nc1ccc(Oc2ccc3nc(NC(=O)c4ccccc4)[nH]c3c2)cc1)Nc1cc(C(F)(F)F)ccc1F | 151% | 113% (inactive) | 102% (inactive) | 0.635 | -0.485 (inactive) | -1.71 (inactive) | 2.5 | 0.0378 (inactive) | -0.006 (inactive) | 8.17 (active) | 1.84
COC(=O)Nc1nc2ccc(Oc3ccc(NC(=O)Nc4ccccc4)cc3)cc2[nH]1 | 96.2% | 260% (inactive) | 112% (inactive) | 1.13 | 0.065 (inactive) | 0.608 (inactive) | 17.5 | 0.664 (inactive) | -0.0025 (inactive) | -0.73 (inactive) | -0.00674
COC1CCC2NC3C4NC5CCC(OC)CC5C4C4C(=O)NC(=O)C4C3C2C1 (centres undefined) | 93.4% | 178% (inactive) | 106% (inactive) | 1.79 | 0.155 (inactive) | -0.67 (inactive) | 3 | 0.0486 (inactive) | -0.005 (inactive) | -0.302 (inactive) | 0.67
